SMILES strings stand for the structures. In all, about 320,000 compounds went through this assay and about 1,100 (0.34%) were called active. This is one part of a sample in which actives are shown more often than they occur.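 How the source made its calls: active means GFP response vs DMSO above a set limit, about the screen mean plus 3 SD (cut at about 150% in these data); inconclusive means under 70 cell events counted for the yeast strain; inactive means the rest.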

This experiment can be described thus: modulators of LAP4-GFP expression in yeast, primary screen, S. cerevisiae, multiplex flow cytometry, MLPCN library (AID 2023). The conditions noted are these: 3 h, at 10 µM, active compounds read high, median GFP as percent of DMSO wells. On the technique in general: A flow cytometer gives signals particle by particle.
For the compound `O=C(NCCc1csc(-c2ccccc2)n1)c1ccccc1F`, the GFP response vs DMSO is 120% (inactive). With `CN(c1ccccc1)S(=O)(=O)c1cc(C(=O)N2CCN(c3ncccn3)CC2)ccc1Cl` the figure was 91.2% (inactive); with `COc1ccc(-n2c(C)cc(C(=O)CN3C(=O)NC4(CCc5ccccc54)C3=O)c2C)cc1` (configuration not stated), 96.4% (inactive); with `Cc1ccc(S(=O)(=O)N(C)C)cc1NC(=O)c1ccc(-n2cncn2)c([N+](=O)[O-])c1`, 98% (inactive). With `COc1ccc(C)cc1NC(=O)CSc1cccc[n+]1[O-]` the figure was 99.3% (inactive); with `C#CCOCCOCCOCCNc1nc(N2CCN(C(=O)CCCCCCCCCCNC(=O)Cn3cc(CCCCCN)nn3)CC2)nc(N2CCN(C(=O)CCCCCCCCCCNC(=O)[C@H](CO)n3cc(CCCSC)nn3)CC2)n1`, 118% (inactive). With `O=S(=O)(c1ccc2ccccc2c1)N1CCN(S(=O)(=O)N2CCOCC2)CC1` the figure was 87% (inactive); with `CCn1c(SCCC(C)C)nnc1-c1c[nH]c2ccccc12`, 169% (active). In the case of `O=C(O)C1OC(C(=O)O)C2C1C(F)(F)C2(F)F` (configuration not stated), the GFP response vs DMSO was 99.4% (inactive). The figure for `Cc1ccc2nc(C)cc(N/N=C/c3ccc(F)cc3)c2c1` is 103% (inactive). The figure for `CC(Oc1ccc2ccccc2c1)C(=O)NNC(=S)NC(=O)c1ccco1` (configuration not stated) is 237% (active); for `CCN(CC)c1ccc(S(=O)(=O)N2CCCCC2)cc1NC(=O)C1=COCCO1` it is 99.6% (inactive). As for `O=C(CN1C(=O)NC2(CCCC2)C1=O)NCC1CCCO1` (configuration not stated), the GFP response vs DMSO was 104% (inactive). The figure for `CC(=O)c1c(C)n([O-])c2ccccc2[n+]1=O` is 99.9% (inactive); for `Cc1cc(C)nc(S/C=C/C(=O)c2ccccc2)n1` it is 239% (active). With `O=C(Nc1nccs1)c1cc(S(=O)(=O)N2CCOCC2)c(Cl)cc1Cl` the figure was 89.4% (inactive). The figure for `CC(C)Oc1ccc(CCC(=O)NNC(=S)NCc2ccccc2)cc1` is 103% (inactive); for `Cc1ccc2nc(SC(C)C(=O)NCc3ccco3)[nH]c2c1` (configuration not stated) it is 111% (inactive). Turning to `COc1cc(OC)cc(C(=O)NCC(=O)OCc2csc(-c3ccccc3)n2)c1`, the GFP response vs DMSO was 101% (inactive).

For `O=C(NC1CCCC1)C(=O)c1c[nH]c2ccccc12`, the GFP response vs DMSO was 100% (inactive). The figure for `Cc1cc(=O)n2nc(N3CCCC(C(=O)NCc4ccc(Cl)cc4)C3)sc2n1` (configuration not stated) is 92.3% (inactive); for `O=C(Nc1cc(-c2ccccc2)nn1-c1ccccc1F)c1ccc([N+](=O)[O-])cc1` it is 134% (inactive); for `CCc1ccc(N(CC(=O)NCc2cccnc2)S(=O)(=O)c2ccccc2)cc1` it is 96.7% (inactive). Consider `Cc1onc(NC(=O)c2ccc([N+](=O)[O-])o2)c1Br`, for which the GFP response vs DMSO was 116% (inactive). The figure for `O=C(CC1N=C2c3ccccc3N=C(SCc3ccccc3Cl)N2C1=O)NCc1ccco1` (configuration not stated) is 97.5% (inactive); for `COc1cccc(C(=O)Nc2nc3ccc(S(C)(=O)=O)cc3s2)c1` it is 103% (inactive). The figure for `CC(=O)Nc1ccc(NC(=O)COC(=O)C2CCC(C(C)(C)C)CC2)cc1` (configuration not stated) is 107% (inactive).

These data come from PubChem BioAssay AID2023 (NMMLSC, 2009).
